Results published in article PMC7819943, “Rice protein-binding microarrays: a tool to detect cis-acting elements near promoter regions in rice”.
Over roughly 68,000 sequences, “fluorescence intensity (a.u.)” has its median near 9,100; the highest 2% begin near 16,000. The sample as a whole holds a higher share of the highest values than the screen did.

molecular target: OsWRKY34 (Oryza sativa, UniProt Q0JBA9 1-250); assay: protein-binding microarray (RPBM); PBS, 2% BSA, 51.3 ng/ul salmon testes DNA, 50 uM zinc acetate, 200 nM TF, 25 C, 1 h; high values mean tight binding; conditions: protein: recombinant; tags: N-terminal polyhistidine and DsRed monomer fusion (pET32a); label: CyDye5-dUTP incorporated in the synthesized complementary strand; 3' TTTTT single-stranded linker to array surface; dsDNA, one strand shown
Method in brief: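 An Axon 4000B scanner gave the binding signal as per-feature fluorescence intensity in arbitrary units. This followed washing of a custom Agilent array that had been incubated for 1 h at 25 °C with 200 nM protein in PBS, 2% BSA, salmon testes DNA and 50 µM zinc acetate. The proteins were transcription factors fused at the N-terminus to polyhistidine and DsRed, expressed in E. coli BL21-CodonPlus and purified on Ni–NTA.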

Chain of OsWRKY34 (Q0JBA9 entry or part of it): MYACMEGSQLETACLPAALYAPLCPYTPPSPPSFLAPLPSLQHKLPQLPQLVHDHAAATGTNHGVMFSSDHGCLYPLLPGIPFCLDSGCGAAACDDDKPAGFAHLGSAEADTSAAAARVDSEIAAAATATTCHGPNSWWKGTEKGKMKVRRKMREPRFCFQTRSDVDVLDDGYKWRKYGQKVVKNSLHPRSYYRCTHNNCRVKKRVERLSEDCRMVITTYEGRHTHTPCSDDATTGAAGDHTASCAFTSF

Sequence | binding signal
ATCTAGGATACCGTTGACTTTTCGTACTAACATTTGACGTCGGAGTCACCTAGTGCAG | 32800 fluorescence intensity (a.u.)
TTGTTGATTTTTTTTCAGAATTTTTATCACTATTTGTCTTCGGAGTCACCTAGTGCAG | 8570 fluorescence intensity (a.u.)
ATGAGTGATTGATTTCTTGTTTATAGGAGTGGGTTGTTCACGGAGTCACCTAGTGCAG | 11200 fluorescence intensity (a.u.)
TTCGCTCACCTCTCGATCGATCGACCTGCCAACATCAACACGGAGTCACCTAGTGCAG | 10400 fluorescence intensity (a.u.)
CTTTCTTTATTTCAAAAGTATGATACCGTTGACTTTTCACCGGAGTCACCTAGTGCAG | 24900 fluorescence intensity (a.u.)
TTGGTTGGTTGGTTGGTGTTTTGAGGCTTGGGTCGGCTTACGGAGTCACCTAGTGCAG | 17100 fluorescence intensity (a.u.)
AGGTCGACGTGTATATGTTCGTCTTTCATATCTCTGCTCTCGGAGTCACCTAGTGCAG | 9640 fluorescence intensity (a.u.)
GCTTCGTTGGCTCCGTGAAACTGTCTCTCTCTCCCAACTCCGGAGTCACCTAGTGCAG | 8030 fluorescence intensity (a.u.)
ATAAACATTGACTCGCCGGAGTAGTTTTGAAACGTTTGACCGGAGTCACCTAGTGCAG | 9180 fluorescence intensity (a.u.)
CCCTGGTTTCCGTGTCCAATGTTTGACCGTCCGTCTTATTCGGAGTCACCTAGTGCAG | 10200 fluorescence intensity (a.u.)
GCTGTCGTCCCTGCTGTTCTTGGTGTGCTTCTTCACTGTCCGGAGTCACCTAGTGCAG | 13600 fluorescence intensity (a.u.)
CTCCTCATCCATCCACCACACCACTTGCCTCCAAACAAAACGGAGTCACCTAGTGCAG | 9340 fluorescence intensity (a.u.)
GGGACCTAGGATGAACTTATTCCTTTCTGTTTCAACCATACGGAGTCACCTAGTGCAG | 8370 fluorescence intensity (a.u.)
ATTGACTTTTTCTTACACTGTTTAACCATTCGTCTTATTCCGGAGTCACCTAGTGCAG | 14000 fluorescence intensity (a.u.)
GGATTCGGAGGCGGGTGGGAGTGGGAGAGTGAGAGGGGCTCGGAGTCACCTAGTGCAG | 16200 fluorescence intensity (a.u.)
GGAGGAGGGGCGGCGGAGCGGGTGGTGGGGAGGCGACATGCGGAGTCACCTAGTGCAG | 17900 fluorescence intensity (a.u.)
GAGGAGGAGGAGGAGGAGGAGGAGGATGCGGGTGGTGGTGCGGAGTCACCTAGTGCAG | 10500 fluorescence intensity (a.u.)
GCTGTTGACTTTTTCTCACGTGATTGACCTTTCGTCTTATCGGAGTCACCTAGTGCAG | 28400 fluorescence intensity (a.u.)
TCGGTTTCATACGTGGGGTCTGTTGGTGGAGGTGTTGCCACGGAGTCACCTAGTGCAG | 9440 fluorescence intensity (a.u.)
TGTTGTTGTGGTGGTGGTGGTGGTGGTAGTGCGTGAGTGACGGAGTCACCTAGTGCAG | 21200 fluorescence intensity (a.u.)
CTTATGTCTCACTAAATATTTACTTTTGCCATCGGCAAATCGGAGTCACCTAGTGCAG | 8080 fluorescence intensity (a.u.)
GAATCCACCGCATTTTTCCGCCGCCCCACGCGGCGCCACCCGGAGTCACCTAGTGCAG | 19700 fluorescence intensity (a.u.)

Sequence | binding signal
TGAGAAAGAGAGAGAGAGGGAGATGGCTGGGGAGACGGGGCGGAGTCACCTAGTGCAG | 9660 fluorescence intensity (a.u.)
AAGCCCAACGTGCTTCATCTCTTCTTCTATCTTATCTTCTCGGAGTCACCTAGTGCAG | 8190 fluorescence intensity (a.u.)
GCGGCGGGGTTCCTATCCATGGTTTTTTCGGGCTTGTCCACGGAGTCACCTAGTGCAG | 18900 fluorescence intensity (a.u.)
TCTCCTAAAGATTCATGTTACGTATCTCTTACTTCAACAGCGGAGTCACCTAGTGCAG | 8710 fluorescence intensity (a.u.)
GTCACCTTTTCTTTTATCAACATTCATTTGTTTTATTACTCGGAGTCACCTAGTGCAG | 8270 fluorescence intensity (a.u.)
CTATAATTATTTGTCGACTAAATCTGCCTTTCATCTTTCTCGGAGTCACCTAGTGCAG | 8160 fluorescence intensity (a.u.)
TATACTCCTTATCTTGGATTGGTAGTCTTTAGTTTGCTTTCGGAGTCACCTAGTGCAG | 9320 fluorescence intensity (a.u.)
ACCATTGTCGCATGCTCACATCCCATCTTTTCCAAAGGGACGGAGTCACCTAGTGCAG | 10300 fluorescence intensity (a.u.)
CGATACTTTCATGGGTGGGTCCTATGTTGCACGGTTGGTTCGGAGTCACCTAGTGCAG | 22900 fluorescence intensity (a.u.)
CGCAAGGGAGAATAGGGGTGTTGAGAGGAGGGGCGACAGGCGGAGTCACCTAGTGCAG | 8240 fluorescence intensity (a.u.)
AGTTGTTCTTCTCAGCAGGTTGCTGTCATCTTAGACTTTTCGGAGTCACCTAGTGCAG | 8410 fluorescence intensity (a.u.)
GGTGAGCTCTCTTTAATGCATATACACAGCAGCCTATTGCCGGAGTCACCTAGTGCAG | 8440 fluorescence intensity (a.u.)
AATCTCCGTGGCGAGGGTGGGGTCGGAGGTGGTCATGTCGCGGAGTCACCTAGTGCAG | 9290 fluorescence intensity (a.u.)
TTTTTTTTTCTTTTGGGGCGGAAGGAGTAGTATGGAGTTTCGGAGTCACCTAGTGCAG | 12300 fluorescence intensity (a.u.)
CGCGAGACAATCTAGCCGTTCTTCATTTTTTTCGCTTTCCCGGAGTCACCTAGTGCAG | 9240 fluorescence intensity (a.u.)
GTTCTTTTGGGCAATCTCGTCTGTATTCCTTTGTCGTCTACGGAGTCACCTAGTGCAG | 10800 fluorescence intensity (a.u.)
CGTTGTTTATCTTTTCTAATGCCATGTGTATATATGATTCCGGAGTCACCTAGTGCAG | 10500 fluorescence intensity (a.u.)
GGAGGAGGGGTGGGGTGTTGAGCCCTGGAGAAGCCACCGCCGGAGTCACCTAGTGCAG | 21000 fluorescence intensity (a.u.)
ATTCGAGATCAGCTTTCTCTTCTATTTTGCTACTAGTTCTCGGAGTCACCTAGTGCAG | 13000 fluorescence intensity (a.u.)
ATTTTAATGTATGACGCCGTTGACTTTTTGTCCAACGTTTCGGAGTCACCTAGTGCAG | 25600 fluorescence intensity (a.u.)
CTCATAATAGATTTACTTTTAATGCCGTTGTTTTGTTTTACGGAGTCACCTAGTGCAG | 9090 fluorescence intensity (a.u.)
